According to the supplement of paper PMC10849652:
About 7,900 targets were measured; listed, in parts, are those with a hit and a random draw of the rest. About 0.6% of all pairs of compound and target were hits.

Columns and labels:
Assay in all cases: log2 fold change, soluble protein after heating vs DMSO (PISA); higher = thermal stabilisation; K562 cells, 10 uM, 30 min; active = over 0.2 and 3.5 SD of the protein, either way, in both replicates (recomputed)
saracatinib = compound: CN1CCN(CCOc2cc(OC3CCOCC3)c3c(Nc4c(Cl)ccc5c4OCO5)ncnc3c2)CC1 [saracatinib]
Method in brief: (§1)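 Soluble protein was defined as the supernatant after 21,000xg for 90 min. It came from K562 cells at 2×10^6 cells/mL given 10 μM compound for 30 min, heated in aliquots for 3 min across 48°C-58°C, pooled, and extracted in PBS with 0.5% NP-40 at 4°C, and was quantified by TMTpro 16plex LC-MS/MS with equalised channel sums. Thermal stability against control samples, from duplicates, is reported as log2 fold change.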

sotrastaurin = compound: CN1CCN(c2nc(C3=C(c4c[nH]c5ccccc45)C(=O)NC3=O)c3ccccc3n2)CC1 [sotrastaurin]
Method in brief: as §1

alvocidib = compound: CN1CC[C@H](c2c(O)cc(O)c3c(=O)cc(-c4ccccc4Cl)oc23)[C@H](O)C1 [alvocidib]
Method in brief: as §1

Tubastatin A = compound: CN1CCc2c(c3ccccc3n2Cc2ccc(C(=O)NO)cc2)C1 [Tubastatin A]
Method in brief: as §1

[1] = compound: CNC(=O)C1=CC=CC=C1NC2=NC(=NC=C2Cl)NC3=C(C=C(C=C3)N4CCOCC4)OC
Method in brief: as §1

defactinib = compound: CNC(=O)c1ccc(Nc2ncc(C(F)(F)F)c(NCc3nccnc3N(C)S(C)(=O)=O)n2)cc1 [defactinib]
Method in brief: as §1

rucaparib = compound: CNCc1ccc(-c2[nH]c3cc(F)cc4c3c2CCNC4=O)cc1 [rucaparib]
Method in brief: as §1

[2] = compound: CNc1nc(-c2ccc3c(N)n[nH]c3c2)cc(N2C[C@@H](C(=O)NC3CCCCC3)CC[C@H]2C)n1
Method in brief: as §1

encorafenib = compound: COC(=O)N[C@@H](C)CNc1nccc(-c2cn(C(C)C)nc2-c2cc(Cl)cc(NS(C)(=O)=O)c2F)n1 [encorafenib]
Method in brief: as §1

[3] = compound: COC(=O)[C@H](CCSC)NC(=O)C1=C(C=C(C=C1)NC[C@H](CS)N)C2=CC=CC=C2
Method in brief: as §1

Measured: log2 fold change

DOCK8 (UniProt Q8NF50)
inactive: saracatinib -0.241 | sotrastaurin -0.398 | alvocidib 0.149 | Tubastatin A 0.166 | [1] -0.163 | defactinib 0.242 | rucaparib 0.044 | [2] -0.06 | encorafenib -0.079 | [3] -0.154

DCP2 (UniProt Q8IU60)
inactive: saracatinib -0.053 | sotrastaurin -0.267 | alvocidib -0.047 | Tubastatin A 0.013 | defactinib 0.098 | [2] -0.153 | [3] 0.081

DCUN1D1 (UniProt Q96GG9)
inactive: saracatinib 0.032 | sotrastaurin -0.001 | alvocidib -0.067 | Tubastatin A -0.009 | [1] 0.007 | defactinib -0.033 | rucaparib -0.026 | [2] -0.02 | encorafenib 0.014 | [3] -0.011

DCAF10 (UniProt Q5QP82)
inactive: saracatinib 0.09 | sotrastaurin 0.021 | alvocidib -0.011 | Tubastatin A -0.094 | [1] -0.018 | defactinib -0.009 | rucaparib -0.083 | [2] 0.007 | encorafenib 0.052 | [3] 0

DNTTIP2 (UniProt Q5QJE6)
inactive: saracatinib -0.038 | sotrastaurin -0.104 | alvocidib -0.007 | Tubastatin A 0.145 | [1] 0.011 | defactinib -0.131 | rucaparib 0.171 | [2] 0.03 | encorafenib 0.067 | [3] 0.121

CTSS (UniProt P25774)
active: saracatinib 0.478
inactive: sotrastaurin 0.051 | alvocidib -0.039 | Tubastatin A -0.084 | defactinib 0.074 | rucaparib 0.258 | [2] 0.134 | encorafenib -0.074 | [3] -0.012

EZH2 isoform 2 (UniProt Q15910)
inactive: saracatinib -0.043 | sotrastaurin 0.001 | alvocidib -0.18 | Tubastatin A 0.119 | [1] 0.011 | defactinib -0.207 | [2] 0.217 | [3] -0.302

DHPS (UniProt M0R1T2)
inactive: sotrastaurin -0.06

CTNNBL1 (UniProt Q8WYA6)
inactive: defactinib -0.513 | rucaparib 0.137 | encorafenib 0.121 | [3] -0.19

ELMO1 (UniProt Q92556)
inactive: saracatinib 0.051 | sotrastaurin 0.046 | [1] -0.074 | defactinib -0.045 | [2] 0.041 | [3] -0.222

DNAL1 (UniProt Q4LDG9)
inactive: saracatinib -0.081 | alvocidib -0.121 | defactinib -0.14 | [2] 0.062 | [3] -0.13

DCAF4 (UniProt Q8WV16)
inactive: saracatinib -0.097 | sotrastaurin 0.027 | rucaparib -0.346 | [2] 0.193 | encorafenib 0.103

DDB1 isoform 2 (UniProt Q16531)
Chain of UniProt Q16531 (Q16531 whole entry, looked up): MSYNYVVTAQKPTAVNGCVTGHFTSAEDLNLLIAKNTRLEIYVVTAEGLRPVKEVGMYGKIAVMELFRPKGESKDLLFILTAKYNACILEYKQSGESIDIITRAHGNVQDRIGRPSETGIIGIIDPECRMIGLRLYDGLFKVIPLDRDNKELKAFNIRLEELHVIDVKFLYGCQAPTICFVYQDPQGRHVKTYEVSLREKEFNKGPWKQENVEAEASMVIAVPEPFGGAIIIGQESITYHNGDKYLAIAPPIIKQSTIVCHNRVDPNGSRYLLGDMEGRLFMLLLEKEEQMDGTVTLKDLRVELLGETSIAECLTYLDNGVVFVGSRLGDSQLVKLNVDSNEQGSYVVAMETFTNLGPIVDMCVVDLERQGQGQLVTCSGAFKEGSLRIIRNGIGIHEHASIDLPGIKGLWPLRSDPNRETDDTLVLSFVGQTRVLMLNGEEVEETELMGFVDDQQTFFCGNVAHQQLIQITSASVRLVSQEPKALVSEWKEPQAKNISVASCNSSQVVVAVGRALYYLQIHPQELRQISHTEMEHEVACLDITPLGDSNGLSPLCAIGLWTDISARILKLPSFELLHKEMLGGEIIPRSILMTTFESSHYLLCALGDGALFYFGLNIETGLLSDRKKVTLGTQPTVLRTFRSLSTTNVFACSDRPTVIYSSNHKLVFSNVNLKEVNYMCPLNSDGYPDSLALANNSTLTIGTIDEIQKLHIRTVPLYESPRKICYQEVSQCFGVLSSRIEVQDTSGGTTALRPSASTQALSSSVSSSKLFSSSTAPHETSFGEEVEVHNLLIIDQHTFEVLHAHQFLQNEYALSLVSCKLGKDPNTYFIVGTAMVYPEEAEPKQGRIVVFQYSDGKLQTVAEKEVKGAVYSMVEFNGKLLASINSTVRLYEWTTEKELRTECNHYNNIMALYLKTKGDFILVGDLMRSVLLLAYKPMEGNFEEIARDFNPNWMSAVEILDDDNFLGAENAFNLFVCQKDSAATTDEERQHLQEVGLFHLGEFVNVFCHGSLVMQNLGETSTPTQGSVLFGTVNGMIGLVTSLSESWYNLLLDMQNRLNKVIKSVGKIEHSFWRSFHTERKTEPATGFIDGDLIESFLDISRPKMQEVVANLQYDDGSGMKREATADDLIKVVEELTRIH
inactive: sotrastaurin 0.053 | rucaparib -0.067 | encorafenib -0.041

ERF (UniProt P50548)
inactive: sotrastaurin -0.058 | Tubastatin A 0.377 | [1] 0.069

DENND1A isoform 6 (UniProt Q8TEH3)
inactive: Tubastatin A -0.018 | defactinib -0.081 | [3] -0.024

DNAJB1 (UniProt M0R128)
inactive: alvocidib 0.082 | Tubastatin A -0.058 | defactinib -0.073 | [3] 0.18

EDRF1 (UniProt Q3B7T1)
inactive: saracatinib 0.104 | sotrastaurin 0.012 | alvocidib -0.006 | [1] -0.111 | rucaparib 0.098 | [2] 0.07 | encorafenib 0.058

F2RL3 (UniProt Q96RI0)
inactive: saracatinib 0.04 | alvocidib 0.004 | Tubastatin A 0.082 | [1] -0.051 | defactinib 0.009 | [2] 0.005 | [3] 0.008

ENTR1 (UniProt Q96C92)
active: [3] -0.486
inactive: saracatinib -0.131 | [1] -0.03 | defactinib 0.022 | [2] -0.039

FAM118B (UniProt Q9BPY3)
inactive: sotrastaurin -0.02 | alvocidib -0.142 | Tubastatin A 0.019 | [1] 0.088 | defactinib -0.113 | rucaparib 0.041 | encorafenib 0.029 | [3] -0.037

DCAF12 (UniProt Q5T6F0)
inactive: sotrastaurin 0.058 | rucaparib 0.199 | encorafenib 0.112

EIF2AK3 (UniProt Q9NZJ5)
inactive: saracatinib -0.019 | alvocidib 0.045 | Tubastatin A 0.039 | [1] 0.183 | rucaparib -0.125 | [2] 0.082 | encorafenib -0.216

EEF1D isoform 3 (UniProt P29692)
inactive: Tubastatin A 0.147 | [1] -0.03

FAM160A2 isoform 2 (UniProt Q8N612)
inactive: saracatinib -0.066 | alvocidib -0.016 | Tubastatin A -0.17 | defactinib -0.002 | rucaparib -0.085 | [2] -0.064 | encorafenib -0.168 | [3] 0.128

DERPC (UniProt P0CG12)
Chain of UniProt P0CG12 (P0CG12 whole entry, looked up): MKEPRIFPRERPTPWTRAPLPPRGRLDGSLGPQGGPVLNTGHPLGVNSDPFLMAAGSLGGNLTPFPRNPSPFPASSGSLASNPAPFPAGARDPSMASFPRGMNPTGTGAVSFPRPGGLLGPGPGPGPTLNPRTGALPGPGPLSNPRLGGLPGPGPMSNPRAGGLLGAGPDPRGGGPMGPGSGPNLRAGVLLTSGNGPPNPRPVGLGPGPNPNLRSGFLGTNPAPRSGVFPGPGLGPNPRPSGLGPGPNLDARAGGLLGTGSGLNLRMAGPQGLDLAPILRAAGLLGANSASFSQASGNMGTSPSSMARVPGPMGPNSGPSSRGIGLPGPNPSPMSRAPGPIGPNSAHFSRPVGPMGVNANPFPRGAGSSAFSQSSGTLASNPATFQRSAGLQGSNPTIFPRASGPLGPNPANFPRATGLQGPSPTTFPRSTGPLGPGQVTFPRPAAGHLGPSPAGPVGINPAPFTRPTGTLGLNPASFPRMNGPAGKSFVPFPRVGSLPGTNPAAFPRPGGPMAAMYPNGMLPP
inactive: saracatinib -0.168 | [1] 0.08 | defactinib -0.153 | rucaparib -0.001 | [2] -0.071 | encorafenib -0.109 | [3] 0.063

FAM117B (UniProt Q6P1L5)
inactive: saracatinib -0.004 | alvocidib -0.117 | Tubastatin A 0.084 | [1] -0.035 | defactinib -0.494 | rucaparib -0.013 | [2] -0.223 | encorafenib -0.092 | [3] -0.341

EHBP1 (UniProt Q8NDI1)
Chain of UniProt Q8NDI1 (Q8NDI1 whole entry, looked up): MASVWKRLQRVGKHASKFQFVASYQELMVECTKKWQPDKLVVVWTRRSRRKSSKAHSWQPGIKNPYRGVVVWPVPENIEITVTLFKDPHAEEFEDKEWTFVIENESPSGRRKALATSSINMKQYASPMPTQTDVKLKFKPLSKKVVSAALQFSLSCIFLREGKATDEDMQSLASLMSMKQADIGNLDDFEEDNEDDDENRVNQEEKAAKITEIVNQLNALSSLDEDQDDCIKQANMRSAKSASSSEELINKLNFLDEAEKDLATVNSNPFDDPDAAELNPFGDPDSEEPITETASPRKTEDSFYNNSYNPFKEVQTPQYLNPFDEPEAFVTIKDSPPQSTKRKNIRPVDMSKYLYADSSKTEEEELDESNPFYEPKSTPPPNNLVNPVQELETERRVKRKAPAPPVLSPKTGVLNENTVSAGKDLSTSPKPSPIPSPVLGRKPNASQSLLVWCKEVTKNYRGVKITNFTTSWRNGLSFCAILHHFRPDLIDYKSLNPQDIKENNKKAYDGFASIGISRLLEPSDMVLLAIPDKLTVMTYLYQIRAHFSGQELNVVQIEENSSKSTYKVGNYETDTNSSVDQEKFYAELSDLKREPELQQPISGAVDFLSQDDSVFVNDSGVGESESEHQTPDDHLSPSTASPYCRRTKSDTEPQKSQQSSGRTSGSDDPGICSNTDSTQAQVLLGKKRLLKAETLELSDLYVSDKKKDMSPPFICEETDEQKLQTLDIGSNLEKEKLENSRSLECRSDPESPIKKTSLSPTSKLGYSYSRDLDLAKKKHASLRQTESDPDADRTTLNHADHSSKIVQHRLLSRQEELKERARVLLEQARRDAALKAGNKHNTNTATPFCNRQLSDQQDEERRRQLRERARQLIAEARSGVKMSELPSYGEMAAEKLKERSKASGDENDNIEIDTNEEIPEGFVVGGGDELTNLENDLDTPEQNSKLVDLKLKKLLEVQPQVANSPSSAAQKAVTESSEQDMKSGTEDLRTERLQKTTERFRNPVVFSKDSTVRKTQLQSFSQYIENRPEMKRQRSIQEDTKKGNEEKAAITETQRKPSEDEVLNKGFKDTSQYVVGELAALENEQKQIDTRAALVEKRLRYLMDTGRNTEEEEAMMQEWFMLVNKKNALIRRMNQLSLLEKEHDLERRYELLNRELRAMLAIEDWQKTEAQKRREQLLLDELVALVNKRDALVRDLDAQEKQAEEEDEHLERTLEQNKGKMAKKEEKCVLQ
inactive: alvocidib -0.085 | Tubastatin A 0.045 | rucaparib 0.135 | encorafenib -0.058

EID1 (UniProt Q9Y6B2)
Chain of UniProt Q9Y6B2 (Q9Y6B2 whole entry, looked up): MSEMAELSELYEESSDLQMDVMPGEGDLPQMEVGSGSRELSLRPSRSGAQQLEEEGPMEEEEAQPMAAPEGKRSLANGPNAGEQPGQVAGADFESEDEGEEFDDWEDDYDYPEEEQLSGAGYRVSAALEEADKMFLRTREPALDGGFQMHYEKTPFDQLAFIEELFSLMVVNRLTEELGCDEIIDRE
inactive: sotrastaurin -0.049 | Tubastatin A 0.599 | [1] -0.111

DYNC1I2 isoform 2 (UniProt Q13409)
Chain of UniProt Q13409 (Q13409 whole entry, looked up): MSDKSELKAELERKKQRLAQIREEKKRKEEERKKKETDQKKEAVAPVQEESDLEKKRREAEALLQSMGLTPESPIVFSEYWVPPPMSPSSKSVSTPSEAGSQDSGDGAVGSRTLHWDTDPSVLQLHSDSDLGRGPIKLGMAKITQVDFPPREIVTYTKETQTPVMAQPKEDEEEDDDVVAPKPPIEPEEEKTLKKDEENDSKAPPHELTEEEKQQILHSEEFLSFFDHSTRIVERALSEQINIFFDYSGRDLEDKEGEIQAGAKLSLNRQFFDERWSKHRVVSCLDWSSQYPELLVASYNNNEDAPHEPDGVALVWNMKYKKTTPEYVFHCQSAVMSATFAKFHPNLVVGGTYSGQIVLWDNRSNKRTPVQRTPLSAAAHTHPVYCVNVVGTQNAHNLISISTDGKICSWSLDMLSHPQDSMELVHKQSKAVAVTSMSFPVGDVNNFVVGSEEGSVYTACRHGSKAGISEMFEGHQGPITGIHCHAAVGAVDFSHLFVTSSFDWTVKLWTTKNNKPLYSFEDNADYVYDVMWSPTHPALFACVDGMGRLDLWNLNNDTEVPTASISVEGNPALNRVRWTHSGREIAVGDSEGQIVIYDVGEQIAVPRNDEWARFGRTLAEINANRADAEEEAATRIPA
inactive: sotrastaurin 0.062 | alvocidib 0 | Tubastatin A -0.028 | [1] -0.021 | rucaparib -0.034 | encorafenib -0.108

ELOVL7 (UniProt A1L3X0)
inactive: saracatinib -0.018 | alvocidib -0.101 | Tubastatin A -0.002 | [1] -0.112 | [2] -0.093

ENTPD7 (UniProt Q9NQZ7)
Chain of UniProt Q9NQZ7 (Q9NQZ7 whole entry, looked up): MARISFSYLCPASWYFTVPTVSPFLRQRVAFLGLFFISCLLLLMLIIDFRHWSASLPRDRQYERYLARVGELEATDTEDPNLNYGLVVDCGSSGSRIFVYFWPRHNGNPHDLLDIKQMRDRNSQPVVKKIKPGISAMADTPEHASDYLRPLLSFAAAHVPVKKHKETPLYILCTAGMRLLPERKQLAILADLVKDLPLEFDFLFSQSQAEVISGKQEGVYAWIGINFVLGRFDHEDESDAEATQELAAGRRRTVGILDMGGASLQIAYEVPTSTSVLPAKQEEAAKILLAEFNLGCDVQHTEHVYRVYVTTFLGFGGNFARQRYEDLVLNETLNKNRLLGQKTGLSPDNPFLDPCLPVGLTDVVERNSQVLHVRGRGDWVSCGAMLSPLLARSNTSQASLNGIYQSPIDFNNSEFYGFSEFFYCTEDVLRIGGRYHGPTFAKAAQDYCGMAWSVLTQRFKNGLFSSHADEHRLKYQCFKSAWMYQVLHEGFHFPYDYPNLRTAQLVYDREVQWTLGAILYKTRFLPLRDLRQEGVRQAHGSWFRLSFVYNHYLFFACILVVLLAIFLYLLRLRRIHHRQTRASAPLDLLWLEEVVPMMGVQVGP
inactive: saracatinib 0.155 | sotrastaurin 0.17 | Tubastatin A 0.064 | [1] -0.162 | rucaparib -0.078 | [2] 0.136 | encorafenib -0.26

FADS1 (UniProt F5GYH4)
inactive: Tubastatin A 0.123 | defactinib 0.06 | [3] 0.123

ELAC1 (UniProt Q9H777)
inactive: saracatinib 0.094 | sotrastaurin 0.006 | alvocidib 0.051 | [1] -0.056 | defactinib -0.031 | rucaparib 0.153 | [2] 0.049 | encorafenib 0.063 | [3] 0.022

EPHB4 (UniProt P54760)
inactive: sotrastaurin -0.057

DOP1A (UniProt Q5JWR5)
inactive: [1] -0.052 | defactinib 0.164 | [3] -0.083

CYP24A1 (UniProt Q07973)
inactive: saracatinib -0.144 | Tubastatin A 0.365 | [1] -0.075 | defactinib 0.394 | rucaparib 0.115 | [2] 0.078 | encorafenib 0.075 | [3] 0.016

DNM2 isoform 4 (UniProt P50570)
inactive: saracatinib -0.126 | sotrastaurin -0.024 | alvocidib -0.072 | [1] -0.088 | rucaparib -0.268 | [2] -0.235 | encorafenib 0.107

EIF4G1 (UniProt Q04637)
inactive: saracatinib -0.112 | alvocidib 0.047 | Tubastatin A 0.006 | defactinib -0.08 | [2] -0.017 | [3] 0.014

DBNL (UniProt Q9UJU6)
inactive: alvocidib -0.142

FAM135A (UniProt Q9P2D6)
inactive: sotrastaurin -0.192 | [1] 0.004 | defactinib -0.131 | [3] 0.003

DDX11 (UniProt Q96FC9)
inactive: saracatinib -0.016 | sotrastaurin -0.248 | Tubastatin A -0.034 | [1] -0.035 | defactinib -0.052 | [2] -0.005 | [3] 0.118

DLK1 (UniProt P80370)
inactive: saracatinib 0.021 | alvocidib 0.03 | defactinib -0.08 | rucaparib -0.023 | [2] -0.09 | encorafenib -0.032 | [3] 0.159

EEF2K (UniProt O00418)
Chain of UniProt O00418 (O00418 whole entry, looked up): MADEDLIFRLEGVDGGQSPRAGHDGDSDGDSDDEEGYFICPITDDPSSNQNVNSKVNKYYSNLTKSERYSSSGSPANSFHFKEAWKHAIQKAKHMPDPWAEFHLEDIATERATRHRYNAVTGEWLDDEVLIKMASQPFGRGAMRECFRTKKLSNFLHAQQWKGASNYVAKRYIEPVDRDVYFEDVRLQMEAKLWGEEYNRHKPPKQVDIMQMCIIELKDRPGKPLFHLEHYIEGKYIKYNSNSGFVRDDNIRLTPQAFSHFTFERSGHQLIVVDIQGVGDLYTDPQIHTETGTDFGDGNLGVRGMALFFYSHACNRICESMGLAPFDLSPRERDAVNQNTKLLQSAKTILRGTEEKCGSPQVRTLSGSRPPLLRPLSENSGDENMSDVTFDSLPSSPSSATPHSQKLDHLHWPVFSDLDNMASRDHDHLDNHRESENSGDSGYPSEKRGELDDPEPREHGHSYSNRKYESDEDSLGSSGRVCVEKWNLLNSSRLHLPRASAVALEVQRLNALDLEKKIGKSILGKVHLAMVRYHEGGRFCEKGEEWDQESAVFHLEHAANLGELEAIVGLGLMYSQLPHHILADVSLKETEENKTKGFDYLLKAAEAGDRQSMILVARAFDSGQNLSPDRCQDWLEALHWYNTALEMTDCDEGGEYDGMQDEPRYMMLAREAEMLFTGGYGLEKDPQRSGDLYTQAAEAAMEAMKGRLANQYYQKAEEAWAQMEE
inactive: alvocidib 0.194 | [1] 0.064 | defactinib -0.021 | rucaparib 0.1 | encorafenib -0.036 | [3] -0.266

FAM207A (UniProt Q9NSI2)
inactive: saracatinib 0.005 | sotrastaurin -0.115 | Tubastatin A 0.106 | [1] 0.028 | defactinib 0 | rucaparib 0.064 | [2] 0.007 | encorafenib 0.149 | [3] 0.031

EIF3J isoform 2 (UniProt O75822)
inactive: saracatinib 0.035 | sotrastaurin 0.075 | Tubastatin A -0.082 | [1] -0.021 | defactinib -0.085 | [2] -0.04 | [3] -0.008

DOLPP1 (UniProt Q86YN1)
inactive: alvocidib -0.059 | Tubastatin A -0.066 | [1] 0.012 | defactinib -0.134 | rucaparib 0.087 | encorafenib -0.057 | [3] 0.156

EGR1 (UniProt P18146)
active: defactinib -0.841
inactive: sotrastaurin -0.481 | alvocidib -0.604 | Tubastatin A 0.129 | [1] -0.147 | [3] 0.041
